IL1B secr inh = inflammasome signaling inhibition, IL-1 beta readout; 4.7% of 360,000 active; THP-1 LPS/ATP IL-1B secretion, AlphaLISA, 16 h; stronger effect = lower value; activity change, % at 57.5 µM; AID 743279; in the data active = activity change below about -50%; inconclusive = mostly about -30% to -49%
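Secreted IL-1B measured by AlphaLISA bead assay after 16 h compound exposure of THP-1 cells; compounds (final up to 57.5 uM) added 1 h before LPS (250 ng/mL) and ATP (1.25 mM) stimulation; lower signal means less secretion.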
HT1080NT lethal = kills 2HG-producing HT-1080-NT fibrosarcoma cells | 1.6% of 360,000 active | AID 686970 | HT-1080-NT fibrosarcoma viability, CellTiter-Glo ATP luminescence, 48 h | Potency, µM (doses to about 46.1 µM), without a hit: at the highest dose activity, negative = less viability, hits mostly cytotoxic;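 note: NT is the 2HG producing partner of a matched IDH1 knockdown line; potency is the fitted concentration of half-maximal effect; 0% = DMSO-treated cells and -100% = media-only wells without cells; nearly all actives have a fitted effect of over 55% in size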
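Compounds were tested in concentration-response format on HT-1080-NT cells for 48 hours at 37 degrees C. Cell viability came from CellTiter-Glo luminescence; curves were classified by r2, response magnitude and activity.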
HT1080 IDH1KD tx = kills HT-1080 cells with IDH1 knockdown | HT-1080 IDH1 knockdown viability, ATP luminescence, 48 h | Potency, µM (series often up to 46.1 µM), without a hit: top-dose activity, negative = toxicity, actives largely listed as cytotoxic | 2% of 360,000 active | AID 686971;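 note: potency is the fitted concentration of half-maximal effect; 0% = DMSO wells and -100% = cell-free medium wells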
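Cytotoxicity counter-line: IDH1KD HT-1080, 48 h, CellTiter-Glo. Curves classed by r2, magnitude and activity.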
DT40 TDP1 no CPT = qHTS for Inhibitors of human tyrosyl-DNA phosphodiesterase 1 (TDP1): qHTS in cells in absence of CPT | Potency, µM (titrated, usually from 46.2 µM), for the others: at the top dose activity change, negative = growth inhibition, actives largely listed as inhibitors | DT40 Tdp1-/- hTDP1 cells, no CPT, ATP luminescence, 48 h | AID 686978, 2013 | 15% of 420,000 active; note: potency is the fitted concentration of half-maximal effect; nearly all actives have a fitted effect of over 55% in size
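Compound effects on proliferation are scored in DT40 Tdp1-/-;hTDP1 cells in the absence of CPT. ATP levels (CellTiter-Glo luminescence) are recorded after a ≥48 hr, 37 °C incubation.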
DT40 TDP1 CPT = growth inhibition of DT40 Tdp1-/-;hTDP1 cells with camptothecin (screen for TDP1 inhibitors). chicken DT40 Tdp1-/-;hTDP1 cells + 20 nM CPT, ATP luminescence, 48 h. Potency, µM (series often up to 46.2 µM), for inactives: at the highest dose activity change, negative = growth inhibition, actives largely listed as inhibitors. 12% of 420,000 active; note: potency is the fitted concentration of half-maximal effect; nearly all actives have a fitted effect of over 55% in size
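Chicken DT40 Tdp1-/- cells complemented with human TDP1, 400 cells/well, exposed to compounds plus 20 nM camptothecin for at least 48 h at 37 C; viability read as ATP content by CellTiter-Glo luminescence.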
* marks the source's active call; other numbers are inactive results; ? = inconclusive; · = not tested or not shown. The list is not random: actives were taken first. Their share in the collection is about 19%. Unless noted, calls come from the whole dose curve; as a rule, active = well fitted curve in the direction sought with a large enough effect; inconclusive = small, poorly fitted or top-dose-only effect, or another doubt; inactive = no such curve, though single readings can be large; an effect the other way counts as inactive or inconclusive. Unless noted, % is set by controls: 0 for no effect and ±100 for the full control effect.

SMILES	IL1B secr inh	HT1080NT lethal	HT1080 IDH1KD tx	DT40 TDP1 no CPT	DT40 TDP1 CPT
O=C(COC(=O)c1ccc(Cl)nc1)Nc1ccc2c(c1)OCCO2	22	2%	?	-19%	2%
Cc1cc(C)n(-c2ccc(Cl)c(C(=O)Nc3ccc(OC(F)(F)F)cc3)n2)n1	22	15%	12%	?	1%
COC(=O)Cc1ccc(NC(=S)NCc2ccc(S(N)(=O)=O)cc2)cc1	45	-1%	-3%	-17%	21µM*
CCCOc1ccc(C(=O)CCC(=O)OCC(=O)N2CC(=O)Nc3ccccc32)cc1	-1	1%	4%	2%	13%
NS(=O)(=O)c1ccc(N/N=C/c2ccccc2C(=O)O)c([N+](=O)[O-])c1	-2	2%	7%	4%	5%
CSCCC(NC(=O)COc1ccccc1)C(=O)N(C)CC(=O)Nc1ccc(Cl)cc1 (configuration not stated)	-19	-11%	-8%	?	?
CCOC(=O)c1cc(-c2ccc([N+](=O)[O-])cc2)nc2c1c(=O)[nH]c(=O)n2Cc1ccccc1	30	1%	-9%	5.8µM*	7.3µM*
Cc1nnc(NC(=O)CSc2nc3c(c(=O)n(C)c(=O)n3C)n2C(C)C)s1	54	4%	20%	-20%	-1%
Cc1cc(N2C(=O)C(O)=C(C(=O)c3ccc(C)o3)C2c2cccc(Oc3ccccc3)c2)no1 (configuration not stated)	5	1%	4%	23µM*	?
O=C(Nc1ccc2oc(-c3ccccc3Cl)nc2c1)c1ncn[nH]1	-1	1%	-2%	1%	-8%
O=C1/C(=C/c2ccc(O)cc2)COc2ccccc21	-104*	?	?	-17%	0%
COc1ccc(/C=C/C(=O)c2ccncc2)c2ccccc12	-29	?	?	16µM*	23µM*
CC1(C)CC(=O)/C(=C\c2cccc([N+](=O)[O-])c2)C(C)(C)N1	-82*	-24%	?	16µM*	?
CCOC(=O)C1CCN(c2nc3ccccc3nc2Cl)CC1	·	·	·	-11%	0%
Cn1cnnc1SCC(=O)Nc1ccc2nc(SCc3cccc4ccccc34)sc2c1	-16	-19%	-23%	?	23µM*
O=C(Cn1c(=O)oc2cc(S(=O)(=O)N3CCCC3)ccc21)NCc1ccc(Cl)cc1	·	·	·	21µM*	16µM*
COC(=O)c1ccc(OCC2c3cc(OC)c(OC)cc3CCN2C(=O)Cc2ccccc2)cc1 (configuration not stated)	·	·	·	16µM*	?
O=C(CNC(=O)c1ccccc1F)N/N=C/c1cc(Br)ccc1OC(=O)/C=C/c1ccco1	71	-41%	4.6µM*	5.2µM*	3.7µM*
CCOc1ccc(N(CC(=O)Nc2cccnc2)S(=O)(=O)c2ccc(C)cc2)cc1	-12	-16%	-19%	?	-14%
NS(=O)(=O)c1ccc(Cc2ncc(C(F)(F)F)cc2Cl)s1	-15	-1%	-7%	?	?
COc1ccc(-c2c(C#N)c(SCc3c(C)noc3C)nc3c2C(=O)CC(C)(C)C3)cc1	66	-5%	1%	-24%	-12%
[O-][n+]1ccccc1SSc1cccc[n+]1[O-]	·	·	·	0.12µM*	0.11µM*
O=C(Cn1nnc(-c2ccccc2)n1)N/N=C/c1ccco1	5	21%	8%	-23%	-10%
COc1ccc(Nc2nc(-c3c[nH]c4ccccc34)cs2)cc1	-78*	4%	14%	-23%	-12%
COC(=O)CS(=O)(=O)c1ccc2c(c1)CC(=O)N2	0	19%	16%	-11%	9%
SMILES	IL1B secr inh	HT1080NT lethal	HT1080 IDH1KD tx	DT40 TDP1 no CPT	DT40 TDP1 CPT
CCCCN(C)CCCNC(=O)c1cc(=O)[nH]c2ccc(S(=O)(=O)N3CCCCC3)cc12	·	·	·	-24%	7%
CC1CCCCN1C(=O)COC(=O)c1ccc(S(C)(=O)=O)c([N+](=O)[O-])c1 (configuration not stated)	·	·	·	3.2µM*	2.2µM*
COc1ccccc1NC(=O)C(C)OC(=O)C1COc2ccccc2O1 (configuration not stated)	0	-2%	-3%	2%	-7%
Cc1sc(NC(=O)c2ccco2)c(C(c2ccccc2)N2CCC(C)CC2)c1C (configuration not stated)	-22	?	?	6.5µM*	10µM*
CC1CCN(c2ccc3c(c2)S(=O)(=O)c2cccc(C(=O)NCc4cccc(F)c4)c2C3=O)CC1	8	-3%	-1%	18µM*	?
OC(CN1CCN(c2ccccc2Cl)CC1)c1ccccc1 (configuration not stated)	8	16µM*	?	-15%	-3%
COc1ccc(-c2csc(N(Cc3ccccc3)C(=O)COc3ccc(Cl)cc3)n2)cc1	11	-2%	-6%	18µM*	21µM*
Cc1ccccc1N1C(=O)C2C3CC(=O)C(c4ccccc43)C2C1=O (configuration not stated)	19	-7%	-3%	-26%	-14%
Cc1ccccc1OCc1nnc(SCc2cc(=O)[nH]c3ccccc23)n1-c1ccccc1	?	-20%	-19%	?	?
COc1cc(NC(=O)C2CC(=O)N(Cc3ccco3)C2)cc(OC)c1 (configuration not stated)	1	16%	24%	0%	3%
O=C(/C=C/c1ccccc1)NC(=S)NNC(=O)c1ccco1	63	-15%	-8%	21µM*	?
COc1ccc(Cn2c(C)nc3ccc([N+](=O)[O-])cc3c2=O)cc1	3	-2%	-3%	21µM*	?
Cc1ccc(N2C(=O)CN(Cc3ccccc3)C2=S)cc1C	26	10%	5%	1%	14%
CC(C)[C@H](N)c1cn([C@@H](CC(N)=O)C(=O)N2CCNCC2)nn1	11	0%	7%	8%	13%
O=C(Nc1ccc(OC(F)(F)F)cc1)c1cc(S(=O)(=O)N2CCCCC2)ccc1N1CCOCC1	-14	-15%	-11%	?	?
CCOC(=O)C1=C(CN2CCCCC2)NC(=O)NC1c1ccc(C)cc1 (configuration not stated)	·	·	·	-12%	-14%
Cn1c(=O)c2c(SCc3ccccn3)nc(CC(C)(C)C)nc2n(C)c1=O	44	4%	8%	21µM*	21µM*
CCCCN(C)C(=O)c1sc(=O)n(Cc2c(C)noc2C)c1C	19	12%	5%	-16%	-21%
Cc1cccc(NC(=S)NC(C)(C)CC(C)(C)C)c1	-23	-20%	-17%	18µM*	-1%
O=C(CN1CCCC1)Nc1ccc(NC(=O)Nc2ccccc2Cl)cc1	?	-25%	-19%	1%	-17%
O=C(NC1=C(Nc2ccc(Cl)cc2)C(=O)c2ccccc2C1=O)c1ccccc1	?	?	-17%	16µM*	23µM*
